Data: PubChem BioAssay AID628 (Vanderbilt High Throughput Screening Facility, 2007)
About 2,200 (3.4%) of roughly 64,000 compounds were called active. Many of the other results were omitted from the sample, so actives are more common in it than they were. A number with no mark means an inactive call.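 How the source made its calls: active means calcium fluorescence response, raw or row-and-column corrected B-score, differing from the plate sample mean either way at a set confidence level, mostly lower; inactive means the rest.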

Molecular target: Muscarinic acetylcholine receptor M1 (Rattus norvegicus) (UniProt P08482)
Assay: antagonists of rat M1 muscarinic receptor (AID 628)
Settings: CHO-M1 cells, Fluo-4 calcium, ACh EC80 antagonist mode; at 10 µM; active compounds read low

Chain of Muscarinic acetylcholine receptor M1 (Rattus norvegicus) (P08482 whole entry, looked up): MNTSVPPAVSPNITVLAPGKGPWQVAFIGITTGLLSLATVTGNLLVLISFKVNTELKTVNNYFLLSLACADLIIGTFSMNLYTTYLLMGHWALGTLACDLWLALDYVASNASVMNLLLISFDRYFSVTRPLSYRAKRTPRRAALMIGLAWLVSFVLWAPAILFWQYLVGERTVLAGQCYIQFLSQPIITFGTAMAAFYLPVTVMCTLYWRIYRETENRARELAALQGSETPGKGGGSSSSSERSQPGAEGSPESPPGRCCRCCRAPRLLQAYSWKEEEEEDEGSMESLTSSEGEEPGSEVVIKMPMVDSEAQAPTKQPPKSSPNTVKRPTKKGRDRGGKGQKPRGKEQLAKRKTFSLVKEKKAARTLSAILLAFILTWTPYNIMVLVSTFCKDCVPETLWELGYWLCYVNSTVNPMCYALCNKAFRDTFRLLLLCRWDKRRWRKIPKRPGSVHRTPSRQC

Structure (SMILES)	B-score
CN(C)[C@@H]1C(=O)C(C(N)=O)=C(O)[C@@]2(O)C(=O)C3=C(O)c4c(O)ccc(Cl)c4[C@@H](O)[C@H]3C[C@@H]12	-15.3 (active)
CC1CCC(NS(=O)(=O)c2ccc3c(c2)n(C)c(=O)c(=O)n3C)CC1 (stereo unspecified)	-0.853
Cn1cccc1C(=O)NC(=O)COC(=O)Cc1coc2ccc3ccccc3c12	-0.0274
COc1cc(C(=O)Nc2oc(-c3ccccc3)c(-c3ccccc3)c2C#N)cc(OC)c1OC	-0.934
Cc1nc2ccccc2c2oc(C(=O)NCC3CCCO3)cc12 (stereo unspecified)	0.0181
Oc1ccc(Cl)cc1/C=N/c1nc2ccccc2[nH]1	0.265
CCC(C)(C)n1nnnc1C(c1cccs1)N1CCN(Cc2ccccc2)CC1 (stereo unspecified)	0.103
CCc1nnc(NC(=O)CCC(=O)O)s1	0.852
Cc1c(CN2CCC(C)CC2)c(=O)n(-c2ccccc2)n1C	0.549
CC(=O)C1=C(O)C(=O)N(c2ccc(S(N)(=O)=O)cc2)C1c1ccccc1F (stereo unspecified)	-0.56
CCCN1CC=C2C(C#N)=C(N)C(C#N)(C#N)C(c3cc(OC)ccc3OC)C2C1 (stereo unspecified)	-2.33 (active)
CN(C)CCCn1c(N)c(C#N)c2nc(C#N)c(C#N)nc21	-0.181
COc1cc(-c2noc(C3CCCN(S(=O)(=O)c4cccc(Cl)c4)C3)n2)cc(OC)c1OC (stereo unspecified)	0.77
CCOC(=O)N1CCN(C(=O)C2CCN(c3ncnc4c3sc3cccc(F)c34)CC2)CC1	-6.68 (active)
CN(C)Cc1c(C#N)c2ccccc2n1C	0.566
COC(=O)COc1ccc(S(=O)(=O)N2CCOCC2)cc1	0.524
CCn1c(SCC(=O)Nc2ccccc2F)nc2c(c1=O)SC(C)C2 (stereo unspecified)	-0.377
CCCC(=O)Nc1ccccc1N1CCN(C(=O)c2ccccc2)CC1	0.0711
COC(=O)c1c(NC(=O)CCN2CCOCC2)sc2c1CCCC2	0.415
COc1ccc(N2CCN(CCNC(=O)CCN3C(=O)COc4ccccc43)CC2)cc1	1.04
CCCCCn1c(SCCC(C)C)nc2c1c(=O)[nH]c(=O)n2C	-0.348

Structure (SMILES)	B-score
Cc1cc2cc(CN(Cc3cccs3)Cc3nnnn3CC3CCCO3)c(=O)[nH]c2cc1C (stereo unspecified)	-0.714
Cc1ccc2c(c1)NCC(C(=O)NC1CCC(C)CC1)O2 (stereo unspecified)	0.906
COC(=O)c1cc(OC)c(OC)cc1NC(=O)C1CCCO1 (stereo unspecified)	-0.418
N#CCCN1CCN(S(=O)(=O)c2ccc(S(=O)(=O)N3CCCC3)cc2)CC1	-0.0175
Cc1ccc(-c2csc3nnc(SCC(=O)NCc4ccco4)n23)cc1	-10.4 (active)
Cc1cccn2c(=O)c3cc(C#N)c(=NC(=O)c4cccnc4)n(CC4CCCO4)c3nc12 (stereo unspecified)	-1.9 (active)
Clc1ccc(Nc2nc(-c3cccs3)cs2)nc1	-1.85
CC(C)c1nnc(NC(=O)C2CCCN2S(=O)(=O)c2ccc(Cl)cc2)s1 (stereo unspecified)	0.566
O=C(OCc1ccccc1F)c1ccc2c(c1)OCCO2	0.0701
CSc1nnc2c(n1)OC(c1ccsc1)N(C(C)=O)c1ccccc1-2 (stereo unspecified)	-8.49 (active)
CC1Oc2ccccc2N(Cc2cccnc2)C1=O (stereo unspecified)	1.07
COc1ccc(-c2nnn(Cc3nc(N)nc(N4CCCCC4)n3)n2)cc1	-1.19 (active)
Cc1ccc(-c2noc(CCC(=O)Nc3ccccc3N3CCN(C)CC3)n2)cc1	-3.17 (active)
Cc1cc2c(cc1C)NC(c1ccccn1)C1=C(CC(C)(C)CC1=O)N2 (stereo unspecified)	2.52 (active)
CCc1ccccc1NC(=O)CSc1nnc([C@@H](NC(=O)OC(C)(C)C)C(C)CC)o1 (stereo partly specified)	-0.00145
COC(CCN(C)C)(c1ccccc1)c1ccccc1	-11.2 (active)
OC(COc1ccc2ccccc2c1)CN1CCOCC1 (stereo unspecified)	-0.165
CCOc1ccc(-c2nnn(CC(=O)N3CCN(c4ccc(OC)cc4)CC3)n2)cc1OCC	0.00223
O=C(CC(Cc1ccccc1)C(=O)O)NCCc1ccc2c(c1)OCO2 (stereo unspecified)	-0.392
O=C(Nc1ccccc1F)C1C2C=CC3(O2)C1C(=O)N(c1cccnc1)C3C(=O)NC1CCCCC1 (stereo unspecified)	0.728
CCN1C(=O)c2cccc3c(N)ccc1c23	-0.102

Structure (SMILES)	B-score
COc1ccccc1N1CCN(Cc2ccc(OC)c3ccccc23)CC1	0.229
O=C(O)[C@@H]1CCCN1c1ncnc2sc3c(c12)CCC3	0.0259
CN(CC(=O)NC1CCCCC1)S(=O)(=O)c1ccc(Br)s1	-1.64
CC(C)(C)c1cc(CN2CCN(CCC#N)CC2)cc(C(C)(C)C)c1O	-3.57 (active)
Cc1noc(C)c1S(=O)(=O)NCCc1ccc(S(N)(=O)=O)cc1	0.287
C=CCn1c(=N)n(CC(O)COc2ccc(OC)cc2)c2ccccc21 (stereo unspecified)	0.0139
COc1cc(OC)c(C(=O)NC2CC(C)(C)NC(C)(C)C2)cc1OC	-2.14 (active)
CCOC(=O)c1c(C)[nH]c(C(=O)NCc2ccccc2OC)c1C	-0.312
O=c1ccc2cc(S(=O)(=O)N3CCN(c4ccccc4)CC3)ccc2o1	3.23 (active)
O=C(C(c1ccccc1)c1ccccc1)N1CCN(CC(O)COc2ccccc2)CC1 (stereo unspecified)	-2.34 (active)
COc1ccccc1N1CCN(C(=O)c2cn(-c3ccccc3)nc2-c2cccnc2)CC1	1.85 (active)
O=C(NCc1ccc(Cl)cc1)c1cc2c(nc3sccn32)s1	-0.593
Cc1ccc(NC(=O)CN(C)S(=O)(=O)c2cnc[nH]2)cc1C	0.0747
CCOC(=O)C1(C(F)(F)F)N=C(N(C)C)OC(N(C)C)=N1	0.0434
Cn1c(C(=O)NCCCN2CCN(c3cccc(Cl)c3)CC2)cc2c(=O)n(C)c3ccccc3c21	-1.91
CCOC(=O)Cn1c(SC)nc2sc3c(c2c1=O)CC(C)(C)OC3	-0.00652
COc1ccccc1N1CCN(C(=O)c2ccc(S(=O)(=O)N3CCCCC3)cc2)CC1	-1.54
COc1cc(Cl)c(C)cc1NC(=O)CSc1nnc(-c2cccnc2)n1Cc1ccco1	1.15
CCn1c(Cc2ccccc2)nnc1SCC(=O)Nc1ccccc1	-0.642
COc1cc(Cl)c(C)cc1NC(=O)CSc1nnc(-c2ccco2)n1CC(C)C	-3.28 (active)
O=C(COc1ccc(Cl)cc1)Nc1ccccc1CO	0.609

Structure (SMILES)	B-score
Cc1cccc2cc(CN(Cc3ccc4c(c3)OCO4)Cc3nnnn3C3CCCC3)c(=O)[nH]c12	-0.601
Cc1ccc(-n2nc3c(c2NC(=O)CCC2CCCCC2)CS(=O)C3)cc1 (stereo unspecified)	0.299
COc1ccc(OC)c(C(=O)c2coc3ccc(OC)cc23)c1	-1.32
COc1ccc(CCNC(=O)CCn2c(=O)oc3ccccc32)cc1OC	0.0532
Cc1ccccc1N1C(=O)C2ON(c3ccccc3)C(c3ccncc3)C2C1=O (stereo unspecified)	-0.292
COc1ccc(-c2nc3n(c2Br)CCC3)cc1	0.807
Cn1c(=O)[nH]c(=O)c2c1nc(N1CCN(CCO)CC1)n2CCSc1nc2ccccc2s1	-0.514
CCOC(=O)N1CCN(C(=O)C2CCN(S(C)(=O)=O)CC2)CC1	-0.427
CCn1c(=N)c(C(=O)NCCCOC)cc2c(=O)n3cccc(C)c3nc21	-0.808
CC1CN(c2cc(=O)n(-c3cccc(Br)c3)c(=O)[nH]2)CC(C)O1 (stereo unspecified)	-0.299
CCCCCC(=O)Nc1ccc2oc(-c3ccncc3)nc2c1	0.442
CCN(CCCCOC(=O)c1ccc(OC)c(OC)c1)C(C)Cc1ccc(OC)cc1 (stereo unspecified)	-14.7 (active)
FC(F)(F)c1cccc(Nc2ncnc3ccccc23)c1	0.376
CC(=O)NCC(=O)N(C)C(C(=O)Nc1ccc2c(c1)OCCO2)c1ccccc1 (stereo unspecified)	0.158
CCOC(=O)c1c(NC(=O)c2ccc(Br)o2)sc2c1CCCC2	0.689
CCCOc1ccc2c3c(c(=O)oc2c1OCCC)CCC3	-0.182
Cc1ccc(-c2ccc(=O)n(CC(=O)NCCCN3CCCCC3)n2)cc1	-0.074
CCOC(=O)C1CCN(Cc2coc3ccc(Cl)cc3c2=O)CC1	-5.08 (active)
